GRK2 aptamer HTS: human GRK2 inhibition via aptamer displacement | P25098 | bead flow cytometry, FAM-aptamer displacement from GRK2 | inhibition of aptamer binding, % at 10 µM | 330,000 tested, 0.59% active | AID 488847;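 active = inhibition of aptamer binding above 40%, roughly 3 SD of noise, on plates passing a quality check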;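 also: median bead fluorescence of bound FAM aptamer so fluorescent compounds give negative values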
MEKK2wt PB1 HTS: raises or lowers MEK5 binding to wildtype human MEKK2 PB1 domain | Q9Y2U5 | bead flow cytometry, Alexa488-MEK5 binding to MEKK2 WT; actives lie on both sides | binding response (% of control), % at 10 µM | 290,000 tested, 1.1% active | AID 1531; in the data active = binding response below about 67% or above about 130%
MEKK2 mut-MEK5: signal of MEK5 binding to mutant human MEKK2 PB1 domain; bead flow cytometry, Alexa488-MEK5 binding to MEKK2 mutant; percent response, % at 10 µM; 290,000 tested, 0.35% active; AID 1530; in the data active = percent response above about 24%, passing the limit was not always enough
MEKK3 PB1 HTS: MEKK3-MEK5 PB1 interaction, increase or decrease; bead-based flow cytometry, Alexa488-MEK5 binding to MEKK3; actives lie on both sides; 0 = blocked by unlabeled MEK5, 100 = vehicle; binding response (% of control), % at 10 µM; 290,000 tested, 1.4% active; AID 1529;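 active = binding response more than 3 SD above or below the average of its plate-row segment, actives on both sides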;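 also: Alexa488 bead fluorescence after subtracting the streptavidin-only scavenger bead signal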
Target sequence (Q99759 whole entry, looked up): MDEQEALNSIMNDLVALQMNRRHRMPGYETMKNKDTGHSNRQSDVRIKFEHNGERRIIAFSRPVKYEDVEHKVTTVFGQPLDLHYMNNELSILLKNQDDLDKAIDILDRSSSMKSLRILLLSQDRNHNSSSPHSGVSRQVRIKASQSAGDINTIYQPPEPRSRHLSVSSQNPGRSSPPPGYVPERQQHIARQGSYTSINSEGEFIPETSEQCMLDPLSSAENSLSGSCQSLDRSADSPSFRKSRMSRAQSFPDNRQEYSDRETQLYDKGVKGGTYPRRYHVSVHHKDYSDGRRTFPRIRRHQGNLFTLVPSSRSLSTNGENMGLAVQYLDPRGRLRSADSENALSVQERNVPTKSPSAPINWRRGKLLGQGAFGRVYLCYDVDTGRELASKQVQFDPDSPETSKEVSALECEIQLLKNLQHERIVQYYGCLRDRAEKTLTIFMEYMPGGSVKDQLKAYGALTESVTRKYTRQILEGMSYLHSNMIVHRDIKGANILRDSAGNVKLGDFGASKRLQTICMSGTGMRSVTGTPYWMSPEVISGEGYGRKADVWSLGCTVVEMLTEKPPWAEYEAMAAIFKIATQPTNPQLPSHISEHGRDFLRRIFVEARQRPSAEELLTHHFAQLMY
MEKK2wt confirm: raises or lowers MEK5 binding to wildtype human MEKK2, retest; 5,900 tested, 2.4% active; binding response (% of control), % at 10 µM; bead flow cytometry, Alexa488-MEK5 binding to MEKK2 WT; actives lie on both sides; shares compounds with MEKK3 PB1 HTS; in the data active = binding response below about 16% or above about 210%; inactive = in between
MEKK2mut confirm: signal of MEK5 binding to mutant human MEKK2, retest. 5,900 tested, 2% active. bead flow cytometry, Alexa488-MEK5 binding to MEKK2 mutant. percent response, % at 10 µM. shares compounds with MEKK3 PB1 HTS. AID 1893; in the data active = percent response mostly above about 71%, no sharp cut-off; inactive = mostly below about 38%;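 also: higher means compound restores mutant binding toward wildtype level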
MEKK3-MEK5 inh: MEKK3-MEK5 PB1 inhibition, single concentration confirmation; bead flow cytometry, Alexa488-MEK5 binding to MEKK3; stronger effect = lower value; AID 1894; 5,900 tested, 1.8% active; shares compounds with MEKK3 PB1 HTS; binding response (% of control), % at 10 µM;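 active = binding response below 72% of control, or above a set upper limit, though filed actives all read lower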
Of the large screens only hits and unclear results are named; the others gave an inactive call (follow-up assays come after a bar, where shown); [ ] = another dose, or the depositor's remark. Only some compounds are listed: those with a hit (about 2.5% of all), similar ones and a draw of the others.

COc1ccc(NC(=O)C2CCN(c3nc(C)cc(C)n3)CC2)cc1	MEKK2wt PB1 HTS 2.0[inhibitor], MEKK3 PB1 HTS 2.0[inhibitor] | MEKK2wt confirm inactive | MEKK2mut confirm inactive | MEKK3-MEK5 inh inactive
CCCCC(CC(O)COCCC)c1n[nH]c(=S)n1-c1ccccc1 (stereo not given)	MEKK3 PB1 HTS 128 | MEKK2wt confirm inactive | MEKK2mut confirm inactive | MEKK3-MEK5 inh inactive
CCOc1cc(CNCc2ccccc2)ccc1OCc1ccc(Cl)cc1	MEKK2wt PB1 HTS 160.0 | MEKK2wt confirm inactive | MEKK2mut confirm inactive | MEKK3-MEK5 inh inactive
Cn1ccnc1SCC(=O)N1CCN(S(=O)(=O)c2ccccc2)CC1	MEKK2wt PB1 HTS 4.0[inhibitor], MEKK3 PB1 HTS 4.0[inhibitor] | MEKK2wt confirm inactive | MEKK2mut confirm inactive | MEKK3-MEK5 inh inactive
COc1cc(CNC(C)c2ccccc2)cc(Br)c1OCc1ccccc1 (stereo not given)	MEKK2wt PB1 HTS 192 | MEKK2wt confirm inactive | MEKK2mut confirm inactive | MEKK3-MEK5 inh inactive
Cc1ccc(S(=O)(=O)N2CCCN(C)c3nc4ccccc4nc32)cc1	none (no result: MEKK2wt PB1 HTS, MEKK2 mut-MEK5, MEKK3 PB1 HTS)
CCCCCc1cc(=O)oc2c(C(CCN3CCCC3)c3ccc(N(C)C)cc3)c(OC)cc(OC)c12 (stereo not given)	MEKK2wt PB1 HTS 151, MEKK2 mut-MEK5 42 | MEKK2wt confirm inactive | MEKK2mut confirm 83 | MEKK3-MEK5 inh inactive
CCN(CC1CCCO1)C(=O)c1cc(COc2cc(C)c(Cl)c(C)c2)on1 (stereo not given)	none (no result: GRK2 aptamer HTS)
C=CCn1c(SCC(=O)c2c(N)n(C)c(=O)n(C)c2=O)nnc1-c1ccccc1F	MEKK2 mut-MEK5 108 | MEKK2wt confirm inactive | MEKK2mut confirm inactive | MEKK3-MEK5 inh inactive
O=C(N/N=C/c1cccnc1)C(O)c1ccccc1 (stereo not given)	MEKK3 PB1 HTS 146 | MEKK2wt confirm inactive | MEKK2mut confirm inactive | MEKK3-MEK5 inh inactive
O=c1cc(O)c2sc3nc(-c4ccccc4)cc(C(F)(F)F)c3c2[nH]1	MEKK3 PB1 HTS 8.0[inhibitor] | MEKK2wt confirm inactive | MEKK2mut confirm inactive | MEKK3-MEK5 inh inactive
CC(C)(C)OC(=O)NN1CC(=O)N2Cc3ccccc3C[C@@H]2C1=O	none
COC(=O)C(=NNc1c(C)n(C)n(-c2ccccc2)c1=O)C(=O)OC	MEKK3 PB1 HTS 141 | MEKK2wt confirm inactive | MEKK2mut confirm inactive | MEKK3-MEK5 inh inactive
Cc1oc2ccc(NS(=O)(=O)c3ccccc3)cc2c1C(=O)Nc1ccccc1	MEKK3 PB1 HTS 129 | MEKK2wt confirm inactive | MEKK2mut confirm inactive | MEKK3-MEK5 inh inactive
CC(C)COC(=O)c1nnsc1NC(=O)Nc1ccccc1	MEKK3 PB1 HTS 76.0[inhibitor] | MEKK2wt confirm inactive | MEKK2mut confirm inactive | MEKK3-MEK5 inh inactive
O=C(O)c1ccc(S(=O)(=O)N2CCC(NC(=O)C3CCCCC3)CC2)cc1	none
CCOC(=O)CC1C(=O)NCCN1C(=O)c1cccc(OC)c1 (stereo not given)	none
CCc1c(C)nc2ncnn2c1N1CCC(C(=O)NCc2cccc(OC)c2)CC1	none
O=C(Nc1nccs1)C1CCCCN1S(=O)(=O)c1ccccc1 (stereo not given)	none
O=C1CS/C(=N\N=C\c2ccccc2Cl)N1CC1CC1	none
COc1ccc(NC(=O)C2CCC(CNS(=O)(=O)c3cccs3)CC2)cc1 (stereo not given)	MEKK2wt PB1 HTS 7.0[inhibitor], MEKK3 PB1 HTS 5.0[inhibitor] | MEKK2wt confirm inactive | MEKK2mut confirm inactive | MEKK3-MEK5 inh inactive
Cc1cc(-c2ccc(Cl)cc2)n2ncnc2n1	MEKK3 PB1 HTS 50[inhibitor] | MEKK2wt confirm inactive | MEKK2mut confirm inactive | MEKK3-MEK5 inh inactive
Brc1ccc(CN2CCCCCC2)cc1	none (no result: MEKK2wt PB1 HTS, MEKK2 mut-MEK5, MEKK3 PB1 HTS)
FCCCOc1ccc(-c2nccc(-c3ccc(Cl)cc3)n2)cc1	MEKK3 PB1 HTS 77[inhibitor] | MEKK2wt confirm inactive | MEKK2mut confirm inactive | MEKK3-MEK5 inh inactive
S=C(NCC1CCCO1)NC12CC3CC(CC(C3)C1)C2 (stereo not given)	MEKK2wt PB1 HTS 6.0[inhibitor], MEKK3 PB1 HTS 4.0[inhibitor] | MEKK2wt confirm inactive | MEKK2mut confirm inactive | MEKK3-MEK5 inh inactive
Cn1c(CC(=O)NC(C)(C)CO)c(Sc2ccccc2)c2ccccc21	none
CCOC(=O)CC(NC(=O)c1cc2cc(Cl)cc(Cl)c2oc1=O)c1cccc([N+](=O)[O-])c1 (stereo not given)	MEKK3 PB1 HTS 53[inhibitor] | MEKK2wt confirm inactive | MEKK2mut confirm inactive | MEKK3-MEK5 inh inactive
Cc1cccc(N(CC(=O)N2CCc3ccccc3C2)S(C)(=O)=O)c1C	none
CC(C)=CCN1CCN(Cc2cccn2-c2ncccn2)CC1CCO (stereo not given)	none
COc1ccccc1C1CC(c2ccc(F)cc2)Nc2ncnn21 (stereo not given)	none
O=C(COC(=O)C1(c2cccc(F)c2)CCCC1)NCc1ccc2c(c1)OCO2	MEKK3 PB1 HTS 132.0 | MEKK2wt confirm inactive | MEKK2mut confirm inactive | MEKK3-MEK5 inh inactive
COC(=O)c1ccc(NC(=O)c2cccc(NC(=O)c3ccccc3)c2)cc1	none
CCc1nc(NCc2ccc3c(c2)OCO3)c2oc3ccccc3c2n1	none
Cc1ccc(CN2CCC(c3cc(-c4ccc(Cl)cc4)n[nH]3)CC2)cc1	MEKK2wt PB1 HTS 167.0, MEKK2 mut-MEK5 27.0 | MEKK2wt confirm inactive | MEKK2mut confirm inactive | MEKK3-MEK5 inh inactive
O=C(Cn1c(O)c(/C=C2\C=Nc3ccccc32)sc1=O)Nc1ccc2c(c1)OCO2	MEKK3 PB1 HTS 79[inhibitor] | MEKK2wt confirm inactive | MEKK2mut confirm inactive | MEKK3-MEK5 inh inactive
Cc1cccc(NC(=O)c2ccc3c(Cl)c4c(nc3c2)CCCC4)n1	none
CC(C)OCCCN1CN(S(=O)(=O)c2ccccc2)c2nc3ccccc3nc21	MEKK2wt PB1 HTS 11[inhibitor], MEKK3 PB1 HTS 6.0[inhibitor] | MEKK2wt confirm inactive | MEKK2mut confirm inactive | MEKK3-MEK5 inh inactive
COc1ccccc1N1CCN(C(=O)c2ccc(COc3cccc4c3OC(C)(C)C4)cc2)CC1	none (no result: MEKK2wt PB1 HTS, MEKK2 mut-MEK5, MEKK3 PB1 HTS)
COc1ccc(-c2csc3nc(-c4cccnc4)nc(Cl)c23)cc1OC	MEKK3 PB1 HTS 145 | MEKK2wt confirm inactive | MEKK2mut confirm inactive | MEKK3-MEK5 inh inactive
COc1ccc(CC(=O)Nc2c3c(nn2C(C)(C)C)CS(=O)(=O)C3)cc1OC	none
CCCCOc1ccc(N(CC(=O)NCCOC)C(=O)CCC(=O)Nc2ccccn2)cc1	none
COc1nc(NC2CCCCC2)nc(NC(C)(C)C)n1	none (no result: MEKK2wt PB1 HTS, MEKK2 mut-MEK5, MEKK3 PB1 HTS)
CCN1CCN(Cc2ccc(NC(=O)c3ccc(C)c(NC(=O)c4nccn4C)c3)cc2C(F)(F)F)CC1	none
COc1ccc(S(=O)(=O)NCc2nc3nc(C)cc(C)n3n2)cc1OC	none

Source: PubChem BioAssay
